Drawing on PubChem BioAssay, this text covers composite z-score and z-score for five molecules.

The structures appear in SMILES notation. The source made the active and inactive calls.

For test [1], the system named is PRMT1 (protein arginine N-methyltransferase 1). Kind of test: PRMT1 binders on small-molecule microarrays, primary screen, biochemical, small-molecule microarray, 635 nm fluorescence (AID 1088).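 Note: binding of Prmt1 protein to compounds spotted on small-molecule microarray slides.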 To be noted: small-molecule microarray binding, higher = more signal.
A short description of test [2]: yeast growth modulation, basal conditions, primary screen, YJM789 clinical isolate, OD600, 24 h (AID 1089).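 Note: growth of clinical yeast isolate S. cerevisiae YJM 789 seeded 1000 cells per well; test concentration not given here.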 As to conditions: S. cerevisiae YJM789 growth, higher = more signal, called active from +8 up or from −8 down.
Test [3] can be described thus: fission yeast growth modulation, primary screen, strain 972, OD600, 24 h, no modulator (AID 1090).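 Note: basal condition with compound alone and no growth modifier present; test concentration not given here.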 To be noted: S. pombe 972 growth, higher = more signal, called active from +8 up or from −8 down.
The nature of test [4]: S. cerevisiae growth modulation with rapamycin, primary screen, strain BY4716, OD600, 96 h (AID 1091). Note: test concentration not given here. To be noted: higher = more signal, called active from +8 up or from −8 down.
Test [5] concerns the target Torsin-1A-interacting protein 2 (Homo sapiens) (UniProt Q8NFQ8). Briefly: LULL1 binders on small-molecule microarray, primary screen, cell lysate, human LULL1 lysate, 635/667 nm fluorescence (AID 1092).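 Note: probe is lysate of COS7 cells overexpressing human LULL1; score merges per-feature 667 nm fluorescence with signal-to-noise.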 To be noted: hLULL1 lysate binding, 635 nm fluorescence, higher = more signal.
A short description of test [6]: E. coli growth modulation, two-sided OD650, primary screen, E. coli filamentation project, strain DRC41, 24 h (AID 1093).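 Note: MC1000 strain lacking acrAB efflux and sulA so SOS filamentation is blocked; test concentration not given here.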 To be noted: OD650, 24 h, higher = more signal, called active from +8 up or from −8 down.
Test [7] in a line: small-molecule microarray binders of probe aLefty2, primary screen, biochemical, biotinylated probe, 635/667 nm fluorescence (AID 1094).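 Note: score merges spot fluorescence near 667 nm with spot signal-to-noise ratio.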 As to conditions: higher = more signal.
For test [8], the system named is Noggin (protein binding on small-molecule microarray). Briefly: Noggin binders on small-molecule microarray, primary screen, biochemical, 635/667 nm fluorescence (AID 1095).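 Note: score merges 667 nm feature fluorescence with signal to noise over triplicate slides.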 To be noted: 635 nm fluorescence, higher = more signal.
In test [9] the target is Neurogenic locus notch homolog protein 3 (Homo sapiens) (UniProt Q9UM47). Kind of test: NOTCH3 binders on small-molecule microarray, primary screen, biochemical, 635/667 nm fluorescence (AID 1096). To be noted: NOTCH3 binding, 635 nm fluorescence, higher = more signal.
Test [10] can be described thus: small-molecule microarray binders of probe aEGFR, primary screen, biochemical, biotinylated probe, 635/667 nm fluorescence (AID 1097).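 Note: probe is a biotinylated anti-EGFR antibody binding compounds printed on slides; score combines fluorescence near 667 nm and signal to noise of each spot.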 As to conditions: higher = more signal.
In test [11] the test system is Plasmodium falciparum Sir2 (PF13_0152, Sir2A). Kind of test: pfSir2 binders on small-molecule microarrays, primary screen, biochemical, small-molecule microarray, 635 nm fluorescence (AID 1098).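 Note: score merges spot fluorescence intensity with its signal-to-noise ratio.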 To be noted: small-molecule microarray binding, fluorescence 635 nm; higher = more signal.
A short description of test [12]: small-molecule microarray binders of probe aDKK1, primary screen, biochemical, biotinylated probe, 635/667 nm fluorescence (AID 1099).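 Note: score merges 667nm spot fluorescence with signal to noise across triplicate slides; reference of the scale not given here.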 As to conditions: higher = more signal.
The nature of test [13]: small-molecule microarray binders of probe aCHRDL2, primary screen, biochemical, biotinylated probe, 635/667 nm fluorescence (AID 1100). To be noted: higher = more signal.
Test [14] in a line: splicing luciferase reporter signal modulators, primary screen, spliceosome inhibition project, cell-based, HEK293, splice +/- reporter (AID 1101).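 Note: HEK293 cells carrying a splicing-competent luciferase reporter gene; test concentration not given here.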 As to conditions: luminescence, 24 h, higher = more signal, called active from +8 up or from −8 down. For orientation: Reporter assays use an easily measured gene product as a stand-in for the process of interest.
For test [15], the target named is Fibroblast growth factor 10 (Homo sapiens) (UniProt O15520). Kind of test: FGF10 binders on small-molecule microarrays, primary screen, biochemical, small-molecule microarray, 635 nm fluorescence (AID 1102). As to conditions: FGF10 binding, fluorescence 635 nm, higher = more signal.
Test [16] has as its system glycogen synthase kinase-3 (GSK3A per assay name; protocol says GSK3B). Kind of test: GSK3 binders on small-molecule microarrays, primary screen, biochemical, small-molecule microarray, 635 nm fluorescence, GSK3A (AID 1103). Note: the record names both GSK3A and GSK3B. To be noted: small-molecule microarray binding, fluorescence 635 nm; higher = more signal.
Test [17] has as its target Epidermal growth factor receptor (Homo sapiens) (UniProt P00533). Briefly: EGFR binders on small-molecule microarrays, primary screen, biochemical, small-molecule microarray, 635 nm fluorescence (AID 1104).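 Note: score merges 667 nm emission intensity with spot signal to noise over triplicate slides.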 As to conditions: EGFR binding, higher = more signal.
Test [18] deals with Follistatin-related protein 3 (Homo sapiens) (UniProt O95633). Kind of test: FSTL3 binders on small-molecule microarrays, primary screen, biochemical, small-molecule microarray, 635 nm fluorescence (AID 1105).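 Note: score merges emission near 667 nm and signal to noise per printed spot across three slides.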 To be noted: FSTL3 binding, higher = more signal.
The target of test [19] is Dickkopf-related protein 1 (Homo sapiens) (UniProt O94907). Kind of test: DKK1 binders on small-molecule microarrays, primary screen, biochemical, small-molecule microarray, 635 nm fluorescence scan (AID 1106).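 Note: score merges emission near 667 nm with signal to noise over three replicate slides.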 As to conditions: DKK1 binding, higher = more signal.
Test [20] has as its system Inhibin beta A chain (activin A). Kind of test: INHBA (activin A) binders on microarrays, primary screen, biochemical, small-molecule microarray, 635 nm fluorescence scan (AID 1107).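 Note: mouse activin A protein probed at 4.33 µg/mL on printed slides; score merges bound-protein fluorescence near 667 nm with spot signal-to-noise.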 As to conditions: small-molecule microarray binding, higher = more signal.

Chain of Fibroblast growth factor 10 (Homo sapiens) (O15520 whole entry, looked up): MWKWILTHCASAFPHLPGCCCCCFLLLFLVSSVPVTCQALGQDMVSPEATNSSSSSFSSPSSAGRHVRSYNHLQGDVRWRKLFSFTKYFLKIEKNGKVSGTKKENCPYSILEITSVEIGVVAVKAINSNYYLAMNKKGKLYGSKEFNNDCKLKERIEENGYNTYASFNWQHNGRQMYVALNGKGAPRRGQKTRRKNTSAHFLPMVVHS
Chain of Dickkopf-related protein 1 (Homo sapiens) (O94907 whole entry, looked up): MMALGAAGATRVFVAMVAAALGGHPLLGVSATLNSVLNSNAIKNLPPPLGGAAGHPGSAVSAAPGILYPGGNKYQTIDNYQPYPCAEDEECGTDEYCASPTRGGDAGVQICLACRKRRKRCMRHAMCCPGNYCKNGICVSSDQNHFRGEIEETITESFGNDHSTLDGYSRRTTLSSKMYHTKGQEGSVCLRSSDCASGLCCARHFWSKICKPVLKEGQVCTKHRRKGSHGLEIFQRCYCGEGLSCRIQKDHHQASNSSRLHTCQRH
Chain of Torsin-1A-interacting protein 2 (Homo sapiens) (Q8NFQ8 whole entry, looked up): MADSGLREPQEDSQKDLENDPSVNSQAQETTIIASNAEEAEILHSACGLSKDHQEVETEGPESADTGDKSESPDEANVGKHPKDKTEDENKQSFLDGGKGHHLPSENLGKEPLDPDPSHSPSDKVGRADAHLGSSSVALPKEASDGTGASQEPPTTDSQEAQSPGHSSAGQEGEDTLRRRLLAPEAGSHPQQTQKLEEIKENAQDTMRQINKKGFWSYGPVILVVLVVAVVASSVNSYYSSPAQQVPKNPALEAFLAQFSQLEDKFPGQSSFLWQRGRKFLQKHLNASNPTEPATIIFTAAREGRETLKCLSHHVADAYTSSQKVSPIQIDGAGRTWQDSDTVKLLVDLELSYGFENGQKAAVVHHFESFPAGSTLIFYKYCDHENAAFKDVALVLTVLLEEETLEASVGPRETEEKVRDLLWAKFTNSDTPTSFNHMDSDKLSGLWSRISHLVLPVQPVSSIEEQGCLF
Chain of Neurogenic locus notch homolog protein 3 (Homo sapiens) (Q9UM47 whole entry, looked up): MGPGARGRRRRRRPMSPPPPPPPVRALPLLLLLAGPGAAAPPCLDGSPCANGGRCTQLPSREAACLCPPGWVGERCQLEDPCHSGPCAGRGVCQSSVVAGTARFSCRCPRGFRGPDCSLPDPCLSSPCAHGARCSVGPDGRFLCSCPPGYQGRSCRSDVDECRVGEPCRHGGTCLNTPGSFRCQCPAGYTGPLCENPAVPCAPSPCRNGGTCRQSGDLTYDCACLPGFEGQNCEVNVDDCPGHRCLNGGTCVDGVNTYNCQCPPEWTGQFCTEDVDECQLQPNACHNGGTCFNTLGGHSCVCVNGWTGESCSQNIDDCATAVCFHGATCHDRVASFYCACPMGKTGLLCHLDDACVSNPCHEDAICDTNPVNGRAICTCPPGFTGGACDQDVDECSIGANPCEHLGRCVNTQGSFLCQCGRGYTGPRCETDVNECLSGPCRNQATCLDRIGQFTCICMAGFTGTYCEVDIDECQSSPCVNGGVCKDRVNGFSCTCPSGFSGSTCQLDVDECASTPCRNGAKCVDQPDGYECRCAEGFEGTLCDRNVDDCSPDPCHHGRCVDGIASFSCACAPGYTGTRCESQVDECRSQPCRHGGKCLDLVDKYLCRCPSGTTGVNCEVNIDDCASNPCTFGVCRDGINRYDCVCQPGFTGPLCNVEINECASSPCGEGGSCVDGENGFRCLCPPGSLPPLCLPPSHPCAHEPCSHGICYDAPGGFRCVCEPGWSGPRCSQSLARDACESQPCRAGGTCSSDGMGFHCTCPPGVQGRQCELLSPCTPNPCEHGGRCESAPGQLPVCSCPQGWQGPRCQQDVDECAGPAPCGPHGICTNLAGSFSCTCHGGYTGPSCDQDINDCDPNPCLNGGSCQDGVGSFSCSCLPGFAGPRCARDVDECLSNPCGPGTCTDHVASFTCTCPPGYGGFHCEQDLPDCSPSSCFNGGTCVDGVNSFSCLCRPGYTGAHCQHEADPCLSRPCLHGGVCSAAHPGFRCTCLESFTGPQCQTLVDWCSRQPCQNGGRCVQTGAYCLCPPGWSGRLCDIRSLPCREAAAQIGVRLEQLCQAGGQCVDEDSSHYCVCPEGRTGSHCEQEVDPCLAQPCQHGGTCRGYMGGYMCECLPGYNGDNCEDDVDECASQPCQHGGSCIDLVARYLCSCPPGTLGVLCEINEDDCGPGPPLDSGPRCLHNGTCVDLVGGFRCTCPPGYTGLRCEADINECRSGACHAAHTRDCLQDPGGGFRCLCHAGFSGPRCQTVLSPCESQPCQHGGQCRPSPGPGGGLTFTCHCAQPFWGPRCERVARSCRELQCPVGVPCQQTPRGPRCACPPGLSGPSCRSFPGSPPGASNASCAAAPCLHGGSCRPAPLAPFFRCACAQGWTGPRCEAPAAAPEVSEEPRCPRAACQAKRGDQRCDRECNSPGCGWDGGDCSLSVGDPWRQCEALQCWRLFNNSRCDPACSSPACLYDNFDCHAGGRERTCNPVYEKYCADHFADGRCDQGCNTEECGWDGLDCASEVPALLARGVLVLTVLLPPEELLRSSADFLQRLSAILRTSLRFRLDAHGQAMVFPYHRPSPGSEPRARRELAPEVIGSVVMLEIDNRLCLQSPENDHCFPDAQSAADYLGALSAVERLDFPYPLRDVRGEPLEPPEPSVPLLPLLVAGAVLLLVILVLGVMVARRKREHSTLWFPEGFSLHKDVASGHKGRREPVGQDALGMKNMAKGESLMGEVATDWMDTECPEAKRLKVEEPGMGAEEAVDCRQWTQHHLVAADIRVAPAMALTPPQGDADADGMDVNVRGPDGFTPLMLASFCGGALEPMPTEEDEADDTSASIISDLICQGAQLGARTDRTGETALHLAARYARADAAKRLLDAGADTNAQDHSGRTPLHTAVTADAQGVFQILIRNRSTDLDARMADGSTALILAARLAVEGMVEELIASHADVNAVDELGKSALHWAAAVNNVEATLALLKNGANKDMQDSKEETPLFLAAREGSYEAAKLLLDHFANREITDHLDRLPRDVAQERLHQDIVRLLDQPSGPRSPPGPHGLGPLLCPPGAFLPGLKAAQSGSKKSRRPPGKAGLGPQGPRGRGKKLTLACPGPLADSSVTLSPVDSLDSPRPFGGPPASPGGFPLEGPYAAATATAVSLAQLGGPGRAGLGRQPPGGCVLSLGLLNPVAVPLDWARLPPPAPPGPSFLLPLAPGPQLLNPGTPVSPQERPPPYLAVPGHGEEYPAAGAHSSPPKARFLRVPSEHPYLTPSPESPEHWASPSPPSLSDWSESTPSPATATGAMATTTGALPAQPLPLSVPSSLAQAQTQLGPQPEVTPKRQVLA
Chain of Follistatin-related protein 3 (Homo sapiens) (O95633 whole entry, looked up): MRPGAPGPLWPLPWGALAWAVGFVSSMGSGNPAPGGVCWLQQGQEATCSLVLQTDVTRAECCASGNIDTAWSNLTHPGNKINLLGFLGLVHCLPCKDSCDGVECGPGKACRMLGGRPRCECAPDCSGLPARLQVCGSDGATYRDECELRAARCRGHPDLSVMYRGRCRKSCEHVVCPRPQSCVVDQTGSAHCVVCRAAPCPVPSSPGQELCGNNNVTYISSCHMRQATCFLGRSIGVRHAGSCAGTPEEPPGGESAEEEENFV
Chain of Epidermal growth factor receptor (Homo sapiens) (P00533 whole entry, looked up): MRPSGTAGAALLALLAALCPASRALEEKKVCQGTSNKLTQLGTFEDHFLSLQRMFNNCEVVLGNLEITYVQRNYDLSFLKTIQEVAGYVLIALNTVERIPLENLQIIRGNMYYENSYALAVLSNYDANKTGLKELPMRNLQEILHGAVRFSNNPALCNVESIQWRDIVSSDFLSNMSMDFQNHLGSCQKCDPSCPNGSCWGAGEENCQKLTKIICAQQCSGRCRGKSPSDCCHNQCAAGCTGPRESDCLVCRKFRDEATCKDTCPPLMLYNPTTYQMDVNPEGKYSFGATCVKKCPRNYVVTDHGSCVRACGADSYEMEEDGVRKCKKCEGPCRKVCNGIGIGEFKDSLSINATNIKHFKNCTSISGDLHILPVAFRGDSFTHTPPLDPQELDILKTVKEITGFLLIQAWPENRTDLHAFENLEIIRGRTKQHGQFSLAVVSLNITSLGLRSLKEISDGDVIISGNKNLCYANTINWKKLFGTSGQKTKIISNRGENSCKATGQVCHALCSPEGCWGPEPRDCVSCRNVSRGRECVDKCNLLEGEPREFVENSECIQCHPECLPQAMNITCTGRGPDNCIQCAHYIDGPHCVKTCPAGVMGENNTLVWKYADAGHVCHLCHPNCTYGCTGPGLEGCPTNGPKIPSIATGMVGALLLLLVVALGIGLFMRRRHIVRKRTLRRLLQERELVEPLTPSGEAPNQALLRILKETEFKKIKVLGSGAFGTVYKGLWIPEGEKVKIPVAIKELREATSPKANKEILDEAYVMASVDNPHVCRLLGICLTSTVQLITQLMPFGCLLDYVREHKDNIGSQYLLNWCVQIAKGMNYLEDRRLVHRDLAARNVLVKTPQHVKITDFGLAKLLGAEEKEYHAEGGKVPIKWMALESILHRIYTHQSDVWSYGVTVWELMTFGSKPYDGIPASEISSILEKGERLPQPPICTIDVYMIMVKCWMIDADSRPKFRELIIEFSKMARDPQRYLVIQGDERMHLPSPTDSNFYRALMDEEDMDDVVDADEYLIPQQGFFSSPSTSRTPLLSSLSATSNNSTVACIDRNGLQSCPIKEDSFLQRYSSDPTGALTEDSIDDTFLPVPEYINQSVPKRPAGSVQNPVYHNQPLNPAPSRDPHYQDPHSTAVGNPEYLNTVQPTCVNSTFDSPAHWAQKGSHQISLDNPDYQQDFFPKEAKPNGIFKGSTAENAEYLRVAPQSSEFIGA

As to `[N-]=[N+]=NCc1ccccc1C[C@]1(C(=O)N2CCOCC2)N=C(c2ccc(OCCCO)cc2)O[C@H]1c1ccccc1`, the composite z-score in test [1] is 1.46; in test [5], 2.33; in test [7], -0.162; in [8] it was 1.15; in [9] it was 0.673; in test [10], -0.0509. Also, the composite z-score was 0.947 in [11]; 0.102 in test [12]; 0.904 in test [13]; 1.39 in test [15]; 0.551 in [16]; -0.458 in test [17]. For the same molecule, the composite z-score in [18] is 0.223; in [19] it was -0.774; in test [20], 0.275. Further, the z-score in test [2] is -0.432 (inactive); in test [3], -9.19 (active); in [4], 31.6 (active); in test [6], 1.33 (inactive); in test [14] it was -1.18 (inactive).

`O=C(NCCN1CCOCC1)[C@@H]1c2ccccc2C(=O)N(Cc2cc(F)cc(C(F)(F)F)c2)[C@H]1c1ccc(CO)cc1`: the composite z-score was 1.54 in test [1]; 3.05 in test [5]; -0.22 in test [7]; 0.935 in [8]; 0.58 in test [9]; -0.149 in test [10]. Besides, the composite z-score in [11] was 1.07; in test [12] it was -0.469; in [13], 0.776; in [15], 0.07; in test [16] it was -0.202; in [17], -0.651. Further, the composite z-score in test [18] was -0.217; in [19], -1.14; in [20] it was -0.333. Besides, the z-score was -0.718 (inactive) in [2]; -0.447 (inactive) in test [3]; -0.405 (inactive) in test [4]; -0.356 (inactive) in test [6]; 0.284 (inactive) in test [14].

In the case of `CCN(CC)c1ccc(N2CC=CC34O[C@@H]5C=CCOC(=O)[C@@H]5[C@H]3C(=O)N(CCCCCO)[C@@H]4C2=O)cc1` (stereo not given in full), the composite z-score in test [1] was -0.456; in test [5] it was 2.74; in test [7] it was -0.138; in test [8], -0.769; in [9], -0.589; in test [10], -0.201. For the same molecule, the composite z-score is 1.85 in [11]; -0.0647 in test [12]; 0.682 in [13]; 0.126 in [15]; -0.453 in test [16]; -1.53 in test [17]. Further, the figures for the composite z-score in test [18], in [19] and in [20] were -1.22, -0.413 and 1.1, respectively. Moreover, the z-score was -0.821 (inactive) in test [2]; -1.3 (inactive) in test [3]; -0.522 (inactive) in test [4]; 1.29 (inactive) in [6]; 0.223 (inactive) in test [14].

Regarding `O=C(NCC(O)CO)[C@@]1(Cc2ccccc2)COC(c2ccc(OCCCO)cc2)=N1` (stereo not given in full), the composite z-score in test [1] is -0.546; in test [5], 1.1; in [7], -0.0809; in [8] it was -0.891; in [9], -1.18; in test [10], 0.132. The composite z-score in test [11] is -0.509; in test [12], 0.549; in test [13] it was 0.536; in test [15], -0.309; in test [16] it was -0.546; in test [17], -0.198. The figures for the composite z-score in test [18], in test [19] and in [20] were -1.21, -0.92 and 0.656, respectively. Further, the z-score in test [2] was 0.0965 (inactive); in test [3], -0.92 (inactive); in test [4], -0.639 (inactive); in test [6], 0.869 (inactive); in test [14], 0.138 (inactive).

With `C=CCN1C(=O)[C@@]2(O[C@@H](CCO)[C@H]([Si](C)(C)c3ccc(OC)cc3)[C@H]2C)c2cc(N3C(=O)COc4ccccc43)ccc21`, the composite z-score in test [1] was 1.45; in [5] it was 1.81; in test [7], -0.275; in test [8], 0.17; in [9] it was 0.4; in [10] it was -0.178. The composite z-score in test [11] is 1.16; in test [12] it was -0.447; in test [13] it was -0.0458; in test [15], 0.993; in test [16] it was 0.324; in test [17], -0.289. The figures for the composite z-score in [18], in [19] and in test [20] were 0.193, -0.609 and -0.145, respectively. The z-score in [2] is 1.64 (inactive); in test [3], 0.842 (inactive); in test [4] it was 35.4 (active); in test [6], 0.375 (inactive); in test [14] it was -3.26 (inactive).
